From PubChem BioAssay (Tox21)
Active and inactive are the calls of the source. Calls come from the whole dose curve; as a rule, active = well fitted curve in the direction sought with a large enough effect in the repeat runs; inconclusive = weak or mixed curves; inactive = flat fitted curve, though single readings scatter.

Test: qHTS assay to test for compound auto fluorescence at 590 nm (red) in HEK293 cells (AID 720679)
Details: red autofluorescence 540/590 nm; series mostly up to 46 µM; fluorescence, % of fluorescent control: at the top concentration
Text: National Center for Advancing Translational Sciences [NCATS]
NIH Chemical Genomics Center [NCGC]
U.S. Environmental Protection Agency [EPA]
National Institutes of Environmental Health Sciences [NIEHS]
National Toxicology Program [NTP]
U.S. Food and Drug Administration [FDA]
Compound auto fluorescence often interferes with screening of the compound library against various biological targets and signaling pathways. Some of these compounds may have fluorophoric properties. Such properties may interfere with the assay outputs resulting in false positives and/or negatives. To decrease such complications and ensure the compound activities are relevant in terms of biological response, the Tox21 10K compound library was screened for auto fluorescence.
From the fluorophores used as reporter signals in our screening assays, the auto fluorescence equivalencies of compounds against three fluorophores have been evaluated: Triamterene, Fluorescein and Rose Bengal sodium for blue, green and red fluorescence, respectively. The fluorescence intensities were measured using Excitation/Emission wavelengths at 405/460nm, 485/535nm and 540/590nm for blue, green and red labels, respectively. This assay includes the red fluorescence data.
Tox21 Assay Protocol Summary:
2,000 HEK293 cells in 5 uL of culture medium containing 10% dialyzed FBS per well were dispensed into black wall/clear bottom 1536-well plates using a Multidrop Combi Dispenser (Thermo Scientific). The assay plates were incubated for 4-5 hr at 37C to allow cell attachment to the well bottom, followed by the transfer of 23 nL compound or DMSO vehicle by a pintool work station (Kalypsys, San Diego, CA). After the assay plates were incubated overnight at 37C and 5% CO2, fluorescence intensities in the assay plates were measured by an Envision (PerkinElmer, Shelton, CT) plate reader using three labels for measuring blue, green and red fluorescence at […] 460, 535 and 590nm respectively.
% is set by controls: 0 for no effect and ±100 for the full control effect; potency is the fitted concentration of half-maximal effect; tags give direction and shape of the fitted curve or compound fluorescence and quenching.

SMILES | fluorescence, % of fluorescent control | Potency
O=C(O)c1nc(=O)[nH]c(=O)[nH]1 | -0.436% (inactive) | 
CN[C@@H]1[C@H](O[C@H]2[C@H](O[C@H]3[C@H](O)[C@@H](O)[C@H](N=C(N)N)[C@@H](O)[C@@H]3N=C(N)N)O[C@@H](C)[C@]2(O)C=O)O[C@@H](CO)[C@H](O)[C@H]1O | -0.0523% (inactive) | 
CCCCCCCCCCCCCCCC(=O)OC[C@@H](O)[C@H]1OC[C@H](O)[C@H]1O | 0.063% (inactive) | 
CCCCCCCCCCCCCCCC(=O)OC[C@@H](COP(=O)([O-])OCC[N+](C)(C)C)OC(=O)CCCCCCCCCCCCCCC | 0.102% (inactive) | 
CC[C@@]1(O)C(=O)OCc2c1cc1n(c2=O)Cc2cc3c([N+](=O)[O-])cccc3nc2-1 | 0.0421% (inactive) | 
CO/N=C(\C(=O)N[C@@H]1C(=O)N2C(C(=O)OCOC(=O)C(C)(C)C)=C(/C=C\c3scnc3C)CS[C@H]12)c1csc(N)n1 | 0.0132% (inactive) | 
Cc1ncc(C[n+]2csc(CCOP(=O)(O)OP(=O)(O)O)c2C)c(N)n1 | 0.246% (inactive) | 
CCCCC(C)(O)C/C=C/[C@H]1[C@H](O)CC(=O)[C@@H]1CCCCCCC(=O)OC (stereo not given in full) | 0.0099% (inactive) | 
C=CCSSSCC=C | 1.14% (inactive) | 
CCC(C)[C@@H](N)C(=O)O (stereo not given in full) | 0.115% (inactive) | 
CCCCCCCCCCCCCCCCCC(=O)OC[C@@H](O)[C@H]1OC[C@H](O)[C@H]1O | 0.0678% (inactive) | 
O=[N+]([O-])c1ccc(Oc2ccc(N=C=S)cc2)cc1 | 0% (inactive) | 
CN[C@H]1CCc2cc(OC)c(OC)c(OC)c2-c2ccc(OC)c(=O)cc21 | -0.0408% (inactive) | 
Nc1c(Br)cc(Br)cc1CNC1CCC(O)CC1 (stereo not given) | -0.0854% (inactive) | 
CCCOc1ccc2nc(NC(=O)OC)sc2c1 | 0.0044% (inactive) | 
O=C(CCCCCCCCCCCCC1CCCC1)Nc1ccc(S(=O)(=O)c2ccc(NC(=O)CCCCCCCCCCCCC3CCCC3)cc2)cc1 | 0.0745% (inactive) | 
O=C(O)c1ccc(OCCn2ccnc2)cc1 | 0.374% (inactive) | 
CC(C)(C)NC[C@H](O)COc1ccccc1C1CCCC1 | 0.0382% [at 18.6 µM] (inactive) | 
CC(C)(C)CC(=O)OCC(=O)[C@@]12OC(C)(C)O[C@@H]1C[C@H]1[C@@H]3CCC4=CC(=O)C=C[C@]4(C)[C@@]3(F)[C@@H](O)C[C@@]12C | 0.0298% (inactive) | 
CCNC(=O)[C@@H]1CCCN1C(=O)[C@H](CCCN=C(N)N)NC(=O)[C@H](CC(C)C)NC(=O)[C@@H](CC(C)C)NC(=O)[C@H](Cc1ccc(O)cc1)NC(=O)[C@H](CO)NC(=O)[C@H](Cc1c[nH]c2ccccc12)NC(=O)[C@H](Cc1cnc[nH]1)NC(=O)[C@@H]1CCC(=O)N1 | -0.857% (inactive) | 

SMILES | fluorescence, % of fluorescent control | Potency
CN1[C@@H]2CC[C@H]1CC(OC(c1ccccc1)c1ccccc1)C2 (stereo not given in full) |  | inactive
CCCCCC(O)/C=C/C=O (stereo not given) | -0.117% (inactive) | 
O=C(O)c1c(Cl)c(Cl)c(Cl)c(Cl)c1-c1c2cc(I)c(=O)c(I)c-2oc2c(I)c(O)c(I)cc12 |  | 11.2 µM [fluorescent] (active)
NC[C@@H]1O[C@H](O[C@H]2[C@@H](O)[C@H](O[C@@H]3[C@@H](O)[C@H](N)C[C@H](N)[C@H]3O[C@H]3O[C@H](CO)[C@@H](O)[C@H](O)[C@H]3N)O[C@@H]2CO)[C@H](N)[C@@H](O)[C@@H]1O | -0.0212% (inactive) | 
OC(CN1CCCCC1)c1cc(-c2ccccc2)on1 (stereo not given) | -1.18% (inactive) | 
Cn1nnnc1SCC1=C(C(=O)O)N2C(=O)[C@@H](NC(=O)[C@H](OC=O)c3ccccc3)[C@H]2SC1 | -0.115% (inactive) | 
CC[C@@H](C(=O)O)[C@@H]1O[C@@H]([C@@H](C)[C@H](O)[C@H](C)C(=O)[C@H](CC)[C@H]2O[C@]3(C=C[C@@H](O)[C@]4(CC[C@@](C)([C@H]5CC[C@](O)(CC)[C@H](C)O5)O4)O3)[C@H](C)C[C@@H]2C)[C@@H](C)C[C@@H]1C | 0.104% (inactive) | 
CCOC(=O)Oc1c(OC)cc(C(=O)O[C@@H]2C[C@@H]3CN4CCc5c([nH]c6cc(OC)ccc56)[C@H]4C[C@@H]3[C@H](C(=O)OC)[C@H]2OC)cc1OC | -0.0775% [at 18.6 µM] (inactive) | 
CC(C)(CO)[C@@H](O)C(=O)NCCCC(=O)O | -0.0007% (inactive) | 
CN[C@@H]1[C@H](O[C@H]2[C@H](O[C@H]3[C@H](O)[C@@H](O)[C@H](N=C(N)N)[C@@H](O)[C@@H]3N=C(N)N)O[C@@H](C)[C@]2(O)CO)O[C@@H](CO)[C@H](O)[C@H]1O | -0.279% (inactive) | 
CN1C(=O)CN2CCc3ccccc3C2c2cc(Cl)ccc21 (stereo not given) | -0.0342% (inactive) | 
CO[C@H]1C[C@@H]2CC[C@@H](C)[C@@](O)(O2)C(=O)C(=O)N2CCCC[C@H]2C(=O)O[C@H]([C@H](C)C[C@@H]2CC[C@@H](OC(=O)C(C)(CO)CO)[C@H](OC)C2)CC(=O)[C@H](C)/C=C(\C)[C@@H](O)[C@@H](OC)C(=O)[C@H](C)C[C@H](C)/C=C/C=C/C=C/1C | 0.0941% (inactive) | 
CC(C)CN(C[C@@H](OP(=O)(O)O)[C@H](Cc1ccccc1)NC(=O)O[C@H]1CCOC1)S(=O)(=O)c1ccc(N)cc1 | 0.0025% (inactive) | 
Cc1nc(NS(=O)(=O)c2ccc(N)cc2)nc(C)c1Br | -0.106% (inactive) | 
CC1(C)C(\C=C/C=C\C=C/C=C2/N(CCCCS(=O)(=O)O)c3ccc4ccccc4c3C2(C)C)=[N+](CCCCS(=O)(=O)[O-])c2ccc3ccccc3c21 | -0.168% (inactive) | 
N[C@H](CCC(=O)O)C(=O)O | -0.628% (inactive) | 
O=S(O)CNc1ccc(S(=O)(=O)c2ccc(NCS(=O)O)cc2)cc1 | -0.135% (inactive) | 
CC(=O)[C@@]1(O)CC[C@H]2[C@@H]3C=C(Cl)C4=CC(=O)[C@@H]5C[C@@H]5[C@]4(C)[C@H]3CC[C@@]21C | 0.0657% (inactive) | 
O=C(COc1ccc(Cl)cc1)OCCNC12CC3CC(CC(C3)C1)C2 | -1.25% (inactive) | 
Cn1c(=O)c2c(ncn2CCOC(=O)C(C)(C)Oc2ccc(Cl)cc2)n(C)c1=O | -0.176% (inactive) | 
